Screening results deposited in PubChem BioAssay by National Center for Advancing Translational Sciences (NCATS).
Tau FP inhib: tau fibrillization inhibition (FP); P10636; K18 P301L tau heparin fibrillization, Alexa594 FP, 6 h; Potency, µM (series often up to 57.7 µM), for inactives: at the highest dose activity, negative = inhibition, usual class: inhibitors; hit rate 0.39% among 280,000; note: nearly all actives have a fitted effect of over 55% in size
Target sequence (P10636 561-689 P618L limits assumed): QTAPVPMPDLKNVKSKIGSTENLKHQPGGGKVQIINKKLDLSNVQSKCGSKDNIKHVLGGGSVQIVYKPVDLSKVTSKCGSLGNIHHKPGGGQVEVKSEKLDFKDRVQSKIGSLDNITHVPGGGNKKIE
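Compound effects on tau fibrillization are measured by Alexa 594 fluorescence polarization (ex 555, em 632 nm). K18 P301L tau is used at 15 uM with 0.24 uM labeled tracer, and 20 uM heparin induces aggregation over 6 hr at 37 C.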
TRb SRC2 PPI: disrupts binding of human TR beta to SRC2; P10828; TRbeta-SRC2 peptide binding, fluorescence polarization; receptor liganded with 1 µM T3; Potency, µM (top dose mostly 106 µM), without a hit: at the highest dose activity change, negative = inhibition, most hits filed as inhibitors; hit rate 0.065% among 280,000; AID 1469;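 note: plate controls were bound peptide for no effect and peptide without receptor for full effect; nearly all actives have a fitted effect of over 50% in size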
Target sequence (P10828 whole entry, looked up): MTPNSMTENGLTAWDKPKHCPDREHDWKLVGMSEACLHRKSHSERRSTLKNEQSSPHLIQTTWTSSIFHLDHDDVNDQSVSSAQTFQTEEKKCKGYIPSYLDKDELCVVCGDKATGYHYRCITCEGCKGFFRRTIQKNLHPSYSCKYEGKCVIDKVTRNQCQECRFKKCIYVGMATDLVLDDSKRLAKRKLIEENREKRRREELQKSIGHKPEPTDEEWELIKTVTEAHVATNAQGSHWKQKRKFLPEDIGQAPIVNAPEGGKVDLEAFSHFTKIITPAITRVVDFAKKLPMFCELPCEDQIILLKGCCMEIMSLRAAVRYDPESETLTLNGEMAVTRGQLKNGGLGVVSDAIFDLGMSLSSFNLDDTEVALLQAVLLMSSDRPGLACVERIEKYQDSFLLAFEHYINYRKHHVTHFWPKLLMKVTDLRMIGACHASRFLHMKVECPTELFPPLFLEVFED
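Compounds were added to 0.6 uM TRb ligand-binding domain and 20 nM Texas Red-labeled SRC2 peptide in Tris buffer containing 1 uM T3, incubated 5 hr at ambient temperature, then read by fluorescence polarization.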
Tau fibril ThT: tau fibrillization inhibition (ThT binding); Potency, µM (top dose mostly 57.4 µM), without a hit: top-dose activity, negative = inhibition, hits mostly inhibitors; hit rate 2.1% among 270,000; recombinant tau K18 P301L, heparin-induced fibrillization, ThT fluorescence; P10636; note: nearly all actives have a fitted effect of over 55% in size
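Aggregation was driven by heparin (20 uM final) acting on recombinant tau […] bearing P301L in 100 mM sodium acetate pH 7; fibrils were detected with Thioflavin T.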
TexasRed fluor: counter-screen for TRb-SRC2 inhibitors: fluorescence interference; hit rate 0.29% among 280,000; TRb/SRC2 Texas Red total fluorescence interference; Potency, µM (doses to about 106 µM), for the others: top-dose fluorescence change, negative = quenching; active = well fitted curve in either direction with a large enough effect; inconclusive = small, poorly fitted or top-dose-only effect
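Human TRβ ligand-binding domain (0.6 uM) and Texas Red SRC2 peptide (20 nM) in Tris buffer with 1 uM T3 and 5% DMSO were incubated with pinned compound for 5 hr at ambient temperature. Total fluorescence was computed as S + 2P (555/632 nm).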
Tau fluor cs: counter-screen for tau fibril formation inhibitors; Potency, µM (series often up to 57.7 µM), inactives show top-dose activity change, negative = decrease; tau K18 P301L Alexa594 fluorescence, heparin fibrillization; hit rate 0.93% among 280,000; note: nearly all actives have a fitted effect of over 55% in size
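Human tau K18 P301L (15 uM unlabeled, 0.24 uM Alexa 594-labeled) in 100 mM sodium acetate pH 7 with 20 uM heparin, 6 hr at 37 C. ThT 30 uM added, 1 hr ambient; Alexa 594 FP and total fluorescence read at 555/632 nm.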
* hit, by the source's call; u = inconclusive; x = no result given; ! = not active in a repeat; [ ] = dose if it differs, or a comment. The list is not random: actives were taken first. Their share in the collection is about 3.1%. Unless noted, calls come from the whole dose curve; as a rule, active = well fitted curve in the direction sought with a large enough effect; inconclusive = small, poorly fitted or top-dose-only effect, or another doubt; inactive = no such curve, though single readings can be large; an effect the other way counts as inactive or inconclusive. Unless noted, % is set by controls: 0 for no effect and ±100 for the full control effect; potency is the fitted concentration of half-maximal effect.

SMILES	Tau FP inhib	TRb SRC2 PPI	Tau fibril ThT	TexasRed fluor	Tau fluor cs
CC(=O)Nc1ccc(Nc2ncc([N+](=O)[O-])c(Nc3ccc(NC(C)=O)cc3)n2)cc1	-6.6%	-17.4%	8.91µM*	-5.0%	-29.9%
Cc1ccc(-c2csc(-c3c[nH]c4ccccc34)n2)c(C)c1	u	8.1%	14.1µM*	-1.6%	10µM*[quencher]
Cc1cc(NC(=O)Cn2c(=O)oc3cc(S(=O)(=O)N4CCCC4)ccc32)ccc1Br	u	7.0%	8.8%	-7.0%	-14.3%
Nc1cc(-c2ccc(Br)cc2)[nH]n1	7.3%	1.4%	3.8%	-5.7%	-0.7%
Cc1ccc(C(C(=O)NCc2ccco2)N(Cc2ccco2)C(=O)CNC(=O)c2ccco2)cc1 (stereo unspecified)	u	-6.2%	7.08µM*	-2.7%	-19.7%
CC(C)(C)OC(=O)N1CCCC1C(=O)NC1COC2CC(n3ccc(=O)[nH]c3=O)OC12 (stereo unspecified)	x	3.9%	x	-1.1%	x
CC1(OC(=O)c2ccc(Cl)nc2)C(=O)C=C2C=C(c3ccc(C#N)cc3)OC=C2C1=O (stereo unspecified)	u	6.4%	25.1µM*	-0.5%	u
Nc1cccc2c1C(=O)N(C(=O)/C=C/c1cccc(F)c1)C2=O	u	3.3%	14.1µM*	-2.5%	-15.7%
COc1ccc(Nc2nc3ccc(C)cc3nc2-n2nc(C)cc2C)cc1Cl	u	4.5%	-10.3%	1.8%	14.1µM*[quencher]
CCCCN(C)CCNC(=O)Cn1ncc2c3ccccc3n(CCC)c2c1=O	2.1%	1.5%	1.3%	u	1.5%
CC(C)CC(=O)Nc1ncc([N+](=O)[O-])s1	-8.6%	2.1%	x	-7.9%	-11.7%
Fc1ccc(N2CCN(C3=Nc4cccc5cccc3c45)CC2)cc1	-1.0%	1.2%	4.47µM*	0.0%	-24.3%
O=C1[C@H]2[C@H]3[C@H](O)[C@H](O)C/C(=N/OCc4ccccc4)[C@H]3CC[C@@H]2C(=O)N1C1CCCCC1	3.2%[11.6 µM]	5.4%[11.2 µM]	-3.9%[11.5 µM]	-16.0%[11.2 µM]	0.2%[11.6 µM]
O=C1CSC(=NC2CCCCC2)N1	u	-5.2%	22.4µM*	1.1%	-7.7%
CCOC(=O)c1c(N)sc(C)c1-c1ccccc1	u	-7.2%	-7.2%	-4.4%	u
O=C(COc1ccccc1F)NC1CC(=O)N(c2ccc3c(c2)OCCO3)C1 (stereo unspecified)	-0.3%	-5.2%	-0.1%	0.3%	-3.2%
CC(=O)Nc1sc(N/N=C\c2ccccc2F)nc1-c1cccs1	-2.0%	-5.2%	8.91µM*	-5.9%	u
CC1(C)C(=O)NC(=O)N1CO	x	12.8%[201 µM]	x	1.5%[201 µM]	x
C[N+]1=C(/C=C/Nc2ccccc2Cl)C(C)(C)c2ccccc21	u	u	28.2µM*	44.7µM*[fluorescent]	u
COc1ccc(NC(=O)CSc2nc(-c3ccc(OC)cc3)[nH]c2-c2ccc(OC)cc2)cc1	7.4%	-2.7%	-11.2%	-1.0%	8.91µM*[quencher]
COc1ccc(OC)c(/C=C/C(=O)N2C(=O)c3cccc(N)c3C2=O)c1	u	-7.3%	14.1µM*	-0.4%	-18.0%
CCOc1ccccc1NC(=O)Cn1c(=O)n(CCCC(=O)NCCc2ccc(C)cc2)c(=O)c2ccccc21	-6.1%	6.9%	-6.0%	5.2%	-11.7%
COc1ccc2nc(/C(C#N)=C\c3ccc(Oc4ccc([N+](=O)[O-])cn4)cc3)[nH]c2c1	-13.2%	1.3%	5.01µM*	-4.7%	u
O=C1O/C(=C/Br)CCC1c1cccc2ccccc12 (stereo unspecified)	u	-1.3%	17.8µM*	-1.7%	u
CCC/C=C/C1C(=O)C2OC2C2(OCC(CC)(CC)CO2)C1CO (stereo unspecified)	8.7%[11.6 µM]	3.0%[11.2 µM]	u	-1.4%[11.2 µM]	-2.2%[11.6 µM]
SMILES	Tau FP inhib	TRb SRC2 PPI	Tau fibril ThT	TexasRed fluor	Tau fluor cs
COc1ccc(CCN=Cc2c(C)[nH]n(-c3ccc([N+](=O)[O-])cc3)c2=O)cc1OC	-14.6%	-2.5%	u	-3.6%	-15.4%
COc1cc2c(cc1OC)C(c1ccc(-c3ccc(Cl)c(Cl)c3)o1)=NCC2	13.1%	4.4%	11.2µM*	1.2%	u
O=S(=O)(/N=C(\Sc1ccc(Cl)cc1)c1ccccc1)c1ccccc1	u	-12.5%	35.5µM*	-1.2%	-11.1%
COc1ccc(N2CCC(CNC(=O)Nc3cccc(OC)c3)C2)cc1 (stereo unspecified)	13.5%	0.6%	u	-8.7%	15.8µM*[quencher]
Cc1[nH]nc2c1C(c1ccc(-c3ccc(Cl)cc3)o1)C(C#N)=C(N)O2 (stereo unspecified)	-8.7%	-6.8%	10µM*	-2.6%	u
COc1cc([N+](=O)[O-])ccc1NC(=O)Oc1ccc(NC(C)=O)cc1	-0.2%	6.8%	-9.4%	0.8%	-5.2%
Cc1ccc(N=Nc2c(C)[nH]n(C(N)=S)c2=O)cc1C	5.3%	1.3%	4.47µM*	-3.2%	-3.9%
FC(F)(F)c1ccc(C2Nc3cccc4cccc(c34)N2)cc1	-4.2%	-2.3%	u	-0.6%	-16.8%
CCN1CCN(c2ccc(N=Cc3ccc(O)cc3O)cc2)CC1	u	-5.6%	15.8µM*	-1.4%	u
COc1ccccc1Nc1nc(-c2cccc([N+](=O)[O-])c2)cs1	1.0%	-4.6%	u	-5.9%	14.1µM*[quencher]
Cc1cc(N=Nc2ccccc2C(=O)O)c(C)c(C)c1O	1.1%	19.1%	0.891µM*	u	u
O=C1C(c2c(O)[nH]c3ccccc23)=Nc2ccccc21	-3.0%	1.6%	u	-0.1%	u
COCCNC(=O)CCN1C(=O)c2cccnc2Oc2ccc(C)cc21	1.0%	2.3%	-1.5%	2.3%	-0.8%
CN(C1=C(N2CCOCC2)C(=O)c2ccccc2C1=O)c1ccccc1	-12.0%	-4.2%	u	-3.4%	u
O=C(CSc1nc(-c2ccccc2)[nH]c1-c1ccccc1)Nc1ccc2c(c1)OCCO2	-14.0%	0.3%	u	-2.2%	10µM*[quencher]
CCc1nn2c(=O)cc(COC(=O)c3ccccc3NC(=O)COc3ccc(F)cc3)nc2s1	-13.2%	0.3%	0.0%	-2.3%	-5.7%
CCn1cc(S(=O)(=O)c2ccccc2)c(=O)c2cc(F)c(N3CCCC3)cc21	0.4%	3.4%	2.7%	10.3%	-0.2%
CCn1cc2nc(SCC(=O)Nc3ccccc3F)n(Cc3ccc(C)cc3)c(=O)c2n1	3.7%	10.0%	-8.8%	-3.3%	-14.3%
CC1=C/C(=C\c2ccc3c(c2)OCO3)C(=O)S1	-13.5%	-7.6%	6.31µM*	-0.8%	-15.0%
COc1cc(NC(=O)Nc2ccc3c(c2)OCO3)cc(OC)c1OC	4.0%	0.8%	-5.0%	-2.8%	-17.5%
CCCc1[nH]nc2c1C(c1cccnc1)C(C#N)=C(N)O2 (stereo unspecified)	u	1.4%	17.8µM*	0.3%	u
COc1cccc(/C=N/NC(=O)c2oc3nc(-c4ccccc4)cc(-c4ccco4)c3c2N)c1	5.5%	-7.0%	u	-0.4%	-13.8%
O=C(Nc1ccc(Cl)cc1)Nc1ccc(N2CCOCC2)cc1	14.4%	-0.5%	u	-1.7%	u
O=C(Cc1ccccc1)Nc1sc2c(c1C(=O)Nc1ccccc1)CCCCC2	-10.8%	-7.8%	-2.8%	u	-9.1%
